Source: PubChem
VACV Venus inh: inhibitors of vaccinia virus (Venus reporter); Vaccinia virus Venus reporter expression, fluorescence; Potency, µM (top dose mostly 36.5 µM), inactives show at the highest dose activity change, negative = inhibition, usual class: inhibitors; hit rate 0.46% among 330,000; AID 720580; calls by dose curve; tested in A549 cells; note: potency is the fitted concentration of half-maximal effect; nearly all actives have a fitted effect of over 30% in size
LASV entry inh: blocks Lassa virus binding to or entry into cells | Potency, µM (series often up to 37.9 µM), for inactives: at the highest dose activity change, negative = inhibition, hits mostly inhibitors | Lassa virus pseudotype entry inhibition, cell reporter | hit rate 1.2% among 300,000; calls by dose curve; tested in HEK293 cells; note: potency is the fitted concentration of half-maximal effect; nearly all actives have a fitted effect of over 50% in size
FMDV antiviral: antivirals against foot and mouth disease virus | FMDV antiviral cell-based qHTS | hit rate 1.2% among 410,000 | AID 1159524 | Potency, µM (series often up to 57.9 µM), for the others: top-dose activity change, negative = inhibition, usual class: inhibitors; calls by dose curve; tested in HEK293T cells; note: read-out not given here; potency is the fitted concentration of half-maximal effect; nearly all actives have a fitted effect of over 45% in size
VACV mCherry inh: inhibitors of vaccinia virus infection (mCherry reporter signal); Vaccinia virus mCherry reporter infection, fluorescence; Potency, µM (highest dose often 36.5 µM), inactives show at the highest dose activity change, negative = inhibition, most hits filed as inhibitors; hit rate 0.63% among 310,000; AID 720579; calls by dose curve; tested in A549 cells; note: potency is the fitted concentration of half-maximal effect; nearly all actives have a fitted effect of over 35% in size
MARV entry inh: inhibitors of Marburg virus binding or cell entry. Marburg virus pseudotyped entry inhibition, cell reporter. Potency, µM (top dose mostly 37.8 µM), for inactives: at the highest dose activity change, negative = inhibition, actives largely listed as inhibitors. hit rate 1.8% among 300,000; calls by dose curve; tested in HEK293 cells; note: potency is the fitted concentration of half-maximal effect
HCMV antiviral: blocks human cytomegalovirus replication; HFF cells, HCMV-luciferase reporter, 72 h; stronger effect = lower value; activity change, negative = inhibition, % at 57.5 µM; hit rate 4.5% among 410,000; AID 1259415; in the data active = activity change below about -60%; inconclusive = no clear call, values can overlap the other calls; inactive = above about -39%
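Cell-based, HFFs, 1000 cells/well, 16 h 37C; cpds in DMSO + HCMV-luc, MOI 1 PFU/cell; 72 h 37C; OneGlo luminescence after 5 min RT; norm. to buffer vs Salinomycin 10uM.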
The depositor's hits bear a star; i = inactive; ? = inconclusive; . = not tested or not shown; + = active, no number; [ ] = dose if it differs, or a comment. A selection: hits, their analogues and other compounds. The true share with any hit is near 6.5%. % is set by controls: 0 for no effect and ±100 for the full control effect.

SMILES	VACV Venus inh	LASV entry inh	FMDV antiviral	VACV mCherry inh	MARV entry inh	HCMV antiviral
Cc1cc(Cl)ccc1OCC(=O)N(Cc1cccs1)C1CCS(=O)(=O)C1 (centres undefined)	-11.7%	-25.3%	-26.1%	?	?	-14.1
Cc1ccc(C2CC(c3ccc(F)cc3)Nc3nc(N)nn32)cc1 (centres undefined)	-14.7%	4.6%	-13.9%	-10.8%	10.1%	-20.9
Cc1cc(O)cc(O)c1/C=N/NC(=O)c1ccc2c(c1)OCCO2	?	.	-15.8%	2µM*	.	-99.8*
COCCNC(=O)c1ccc(-c2nc(CS(=O)(=O)c3ccccc3)c(C)o2)cc1	2.8%	-2.7%[46.1 µM]	0.0%	-10.7%	.	16.5
Cc1ccc(S(=O)(=O)N(C)C)cc1NC(=O)CN1C(=O)NC2(CCCCCC2)C1=O	-5.1%	5.9%	-12.4%	-6.5%	-7.9%	2.3
CC(=O)Nc1ccc(-c2ccnc3c2CC(C(=O)NCc2ccco2)O3)cc1 (centres undefined)	?	.	-14.1%	?	.	-70.3*
CCCn1c(SCc2nc(-c3ccccc3C)no2)nnc1-c1ccc(Cl)cc1	-2.4%	1.0%[46.1 µM]	0.0%	-9.2%	-3.5%[46.1 µM]	-8.7
Cc1c(Cl)cccc1Nc1nc(N)nc(CSc2ncccn2)n1	.	2.8%	56.4%	.	-18.7%	-93.8*
COc1ccc(CCCC2=NC3C=CC=CC3=N2)cc1 (centres undefined)	.	.	.	.	13.5%[46.1 µM]	.
CC(C)c1onc(C(=O)N2CCN(C(c3ccccc3)c3ccccc3)CC2)c1[N+](=O)[O-]	.	7.9%	-19.1%	.	-2.2%	-97.6*
COc1ccc(N2CCC(CNC(=O)Nc3ccc(C)c(C)c3)C2)cc1 (centres undefined)	-25.7%	0.6%	-2.4%	-26.7%	-22.5%	10.8
O=C(COC(=O)c1ccc2c(c1)C(=O)N(c1cccc3ncccc13)C2=O)c1ccc(Cl)cc1	-16.8%	?	?	i	?	-89.0*
CS(=O)(=O)c1ncc(Cl)c(C(=O)Nc2ccc(N3CCOCC3)cc2)n1	-24.6%	?	.	-1.5%	?	.
C=C(C)C(=O)Nc1cccc(C2=NOC3(C2)C[C@@H](C(N)=O)N(C(=O)c2cc([N+](=O)[O-])cc([N+](=O)[O-])c2C)C3)c1 (some centres undefined)	-7.7%	.	0.7%	-15.8%	.	53.0
COc1cccc(-n2c(SCC(=O)Nc3cccc(C)c3)nc3c([nH]c4ccccc43)c2=O)c1	-12.5%	-21.8%[46.1 µM]	0.0%	-8.8%	.	15.0
O=C(OCc1cc(=O)n2nc(C3CC3)sc2n1)c1ccc(NC(=O)c2ccccc2Cl)cc1	-5.6%	?	20µM*	?	.	-16.5
CCCn1c(C)cc(C(=O)Cn2nnc3ccccc3c2=O)c1C	-6.4%	?	0.0%	i	14.1µM*	103.3
CC(=O)c1cccc(NC(=O)CN2C(=O)c3ccccc3Sc3ncccc32)c1	4.3%	-11.4%[46.1 µM]	39.8µM*	-5.2%	.	20.7
Cc1ccc(NC(=O)CCCn2c3ccccc3c(=O)c3cc(C)ccc32)c(Br)c1	-15.4%[7.34 µM]	2.82µM*	-28.2%	-8.7%[7.34 µM]	.	?
CN(C)S(=O)(=O)c1cccc(CSCc2cccc(S(=O)(=O)N(C)C)c2)c1	-8.2%	?	?	-3.5%	?	-92.0*
Cn1ncc2c(O/N=C(\N)c3ccc(C(C)(C)C)cc3)ncnc21	-11.7%[7.34 µM]	?	14.1µM*	i[7.34 µM]	?	.
COc1cccc(C(=O)/C=C/Nc2cccc(O)c2)c1	.	2.91µM*	12.6µM*	.	?	127.9
CCN(C(=O)CN1c2ccccc2CC1C)c1c(N)n(Cc2ccccc2)c(=O)[nH]c1=O (centres undefined)	9.6%	-1.0%[46.1 µM]	-12.4%	-2.9%	?	-64.0*
O=C(Nc1c2c(nn1-c1ccc(Cl)cc1)CS(=O)(=O)C2)c1cccc(Cl)c1	-12.4%	?	?	-11.3%	.	-20.1
Cc1nc2ccccc2nc1C	-7.2%	.	.	13.2%	.	.
SMILES	VACV Venus inh	LASV entry inh	FMDV antiviral	VACV mCherry inh	MARV entry inh	HCMV antiviral
CC(C)(C)NCC(O)C1=C(Cl)CCCC1 (centres undefined)	.	.	.	.	15.5%	.
O=C(Nc1cccc2c1CCCC2)c1cc([N+](=O)[O-])ccc1Cl	-23.7%	?	?	-4.9%[1.46 µM]	-24.0%	-104.8*
COc1cc(SC)ccc1C(=O)Nc1cccc(C)n1	-18.4%	8.91µM*	-27.4%	i	10µM*	30.3
Cc1ccc(NC(=O)c2ccc(OC(F)(F)F)cc2)cc1S(=O)(=O)N(C)C	?	?	31.6µM*	?	?	-99.4*
Cc1ccc(S(=O)(=O)N(C)Cc2ccc(C(=O)N/N=C/c3ccc(OC(F)F)cc3OC(F)F)cc2)cc1	-23.2%	?	6.31µM*	-12.7%	?	?
COc1cc(SC)ccc1C(=O)Nc1ccon1	.	?	52.7%	.	11.9%	-107.5*
Cc1ncc(COC(=O)C(C)C)c2cc(C(=O)Nc3ccccc3C(F)(F)F)c(=O)oc12	-4.2%	27.6%[46.1 µM]	-17.5%	-14.1%	.	6.9
O=C(CSc1nccn1Cc1ccc(F)cc1)NC1CCCCC1	-6.1%	.	-21.1%	i	.	-34.0
O=C(Nc1nccs1)c1sc2ccccc2c1Cl	-25.1%	12.6µM*	0.0%	-17.5%[1.46 µM]	7.08µM*	64.8
COc1ccc(Nc2cc3c(cn2)ncn3Cc2ccccc2)c(C)c1	.	.	.	.	.	-14.6
Cc1nc2c(-c3ccccc3)c(C)[nH]n2c(=O)c1Cc1ccccc1	-23.0%	-25.7%	-23.9%	?	?	-37.3
C(=N\Nc1nc2ccccc2[nH]1)/c1cccs1	-12.7%	18.1%	70.8%	i	?	39.7
COc1cc(-c2noc(CN3CCN(c4cccc(Cl)c4)CC3)n2)cc(OC)c1OC	-15.8%	0.3%[46.1 µM]	-2.4%	?	11.2%[46.1 µM]	-23.4
CCCS(=O)(=O)NCc1c(C)ncc2c1CCN(C(=O)c1cccc(C(F)(F)F)c1)C2	-0.1%	.	-15.9%	-8.6%	.	.
COc1cccc(-c2ccnc(-n3ncc(C(=O)N(C)CCc4ccccn4)c3C)n2)c1	-8.5%	.	5.6%	-12.5%	.	.
Cc1cc(C)c2nc(NCCCNC(=S)NCCCN(C)C)c(C#N)cc2c1	.	.	?	.	.	-6.5
Cc1cc(=O)[nH]c(N/N=C/c2c(C)nn(-c3ccccc3)c2C)n1	-24.5%	13.0%[46.1 µM]	-0.7%	-4.5%	6.4%[46.1 µM]	-39.4
CC(C)CN(C(=O)COC(=O)c1ccc([N+](=O)[O-])s1)c1c(N)n(Cc2ccccc2)c(=O)[nH]c1=O	-13.2%	-14.8%	?	i	8.2%	3.1
CCOC(=O)N1CCc2c(sc(NCc3ccc(N(C)C)cc3)c2C(=O)Nc2ccccc2OCC)C1	-16.0%	?	?	-29.2%	.	17.6
Cc1cccc(C)c1-n1nnnc1C(c1ccnc2ccccc12)N(Cc1ccccc1)Cc1ccccc1 (centres undefined)	-10.6%	.	-9.9%	-21.8%	.	-72.0*
O=C(c1ccccc1)c1ccc(C(=O)N2CCN(c3ccccc3O)CC2)cc1	-6.6%	.	?	-13.6%	.	-64.8*
